High-throughput results from PubChem BioAssay.
A selection: hits, their analogues and other compounds. The true share with any hit is near 12%.
RORg inh – inhibitors of mouse ROR gamma transcriptional activity; AID 2551; 5.4% of 310,000 active; Potency, µM (doses to about 53.6 µM), for inactives: at the highest dose activity change, negative = inhibition, hits mostly inhibitors; Drosophila S2 Gal4-RORgamma UAS-luciferase reporter, 20 h; note: nearly all actives have a fitted effect of over 60% in size
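Drosophila S2 cells stably expressing Gal4-DBD/mouse RORγ fusion under metallothionein promoter plus UAS-luciferase; compound 1 h, then 700 uM CuSO4 induction for 20 h at ambient temperature; inhibition read as reduced luminescence.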
PLK1 PBD inh – inhibitors of human PLK1 polo-box domain binding; P53350; Plk1 PBD binding of FITC phosphopeptide, fluorescence polarization; Potency, µM, for inactives: max response, negative = inhibition, hits mostly inhibitors; 2.8% of 360,000 active; note: series mostly up to about 57 µM; nearly all actives have a fitted effect of over 65% in size
VP16 counter – counter-screen for ROR gamma inhibitors: Gal4-VP16 reporter. Drosophila S2 Gal4-VP16 UAS-luciferase, luminescence, 20 h. Potency, µM (top dose mostly 53.6 µM), for inactives: at the top dose activity, negative = inhibition, usual class: inhibitors. 3.5% of 310,000 active;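 note: Gal4-VP16 expression switched on by copper sulfate through the metallothionein promoter; nearly all actives have a fitted effect of over 50% in size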
ALDH1A1 block – ALDH1A1 (human) enzyme inhibition; P00352; Purified ALDH1A1, NADH fluorescence, propionaldehyde substrate; Potency, µM (highest dose often 75.3 µM), inactives show at the highest dose activity, negative = inhibition, usual class: inhibitors; 7.3% of 220,000 active; AID 1030; active = well fitted inhibition curve with a large enough effect, not every such curve was filed as active; inconclusive = small, poorly fitted or top-dose-only effect, or another doubt; inactive = no such curve, though single readings can be large or run the other way;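 note: plate controls were no enzyme wells and a reference inhibitor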
Target sequence (P00352 whole entry, looked up): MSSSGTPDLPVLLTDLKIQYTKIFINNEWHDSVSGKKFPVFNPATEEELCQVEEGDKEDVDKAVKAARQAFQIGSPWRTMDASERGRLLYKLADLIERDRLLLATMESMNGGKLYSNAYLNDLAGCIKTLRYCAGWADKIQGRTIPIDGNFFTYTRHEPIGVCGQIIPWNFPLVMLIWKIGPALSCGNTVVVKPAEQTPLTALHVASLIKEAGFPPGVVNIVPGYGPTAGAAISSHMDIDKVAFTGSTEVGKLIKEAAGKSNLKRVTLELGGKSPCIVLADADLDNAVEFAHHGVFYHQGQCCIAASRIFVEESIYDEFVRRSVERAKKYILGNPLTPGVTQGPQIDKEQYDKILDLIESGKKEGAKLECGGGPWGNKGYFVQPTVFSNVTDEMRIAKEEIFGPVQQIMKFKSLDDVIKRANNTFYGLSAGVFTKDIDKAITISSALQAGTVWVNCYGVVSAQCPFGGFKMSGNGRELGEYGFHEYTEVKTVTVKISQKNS
Sfp inh – Sfp phosphopantetheinyl transferase inhibition. AID 1490. Q9F4F7. Biochemical Sfp PPTase activity, qHTS. Potency, µM, inactives show largest response in the series, negative = inhibition, actives largely listed as inhibitors. 3.5% of 310,000 active;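 note: the enzyme is Sfp with the accession as filed and its product quenches rhodamine fluorescence; 0% = enzyme reaction without inhibitor and -100% = no enzyme wells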
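Compounds were incubated with enzyme (final 15 nM) for 15 min at room temperature before substrate addition started the reaction. Fluorescence at 525 nm excitation, 598 nm emission was recorded immediately and after 30 minutes.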
* = called active by the depositor; ? = inconclusive; . = no result shown; [ ] = remark or other dose. Unless noted, calls come from the whole dose curve; as a rule, active = well fitted curve in the direction sought with a large enough effect; inconclusive = small, poorly fitted or top-dose-only effect, or another doubt; inactive = no such curve, though single readings can be large; an effect the other way counts as inactive or inconclusive. Unless noted, % is set by controls: 0 for no effect and ±100 for the full control effect; potency is the fitted concentration of half-maximal effect.

SMILES	RORg inh	PLK1 PBD inh	VP16 counter	ALDH1A1 block	Sfp inh
C/C(=N\NC(=O)c1c(C)nc2ccccn12)c1ccccc1F	?	1%	?	.	9%
COc1ccc(C(C(=O)NC(C)(C)C)n2c(=O)c(-c3ccccc3)nc3ccccc32)cc1 (stereo not given)	.	-2%	.	.	.
O=C(Cc1c[nH]c2ccccc12)N[C@@H](Cc1c[nH]c2ccccc12)C(=O)O	29%	-3%	-11%	.	2%
CC(=O)Nc1ccc(S(=O)(=O)NC(C)CCc2ccccc2)cc1 (stereo not given)	30%	-10%	0%	.	5%
COC(=O)c1sccc1NC(=S)Nc1ccc(F)cc1	13µM*	-15%	?	?	3%
CCCCC/C=C\C\C=C/C=C/C=C/[C@@H](SCC(NC(C)=O)C(=O)O)[C@@H](O)CCCC(=O)O (stereo not given in full)	41%	.	2%	7%	2%
COc1cccc(OCC(=O)NNC(=O)C(=O)Nc2cccc(C)c2)c1	-8%	-2%	-6%	.	20%
N#CC1c2ccccc2-c2ccccc2N1C(=O)c1ccccc1 (stereo not given)	.	-2%	.	.	.
CCN(CC)S(=O)(=O)c1ccc(N2CCCC2)c(NC(=O)c2ccncc2)c1	-10%	-3%	0%	16µM*	10%
Clc1cccc2c1Sc1ccccc1CC2N1CCNCC1 (stereo not given)	?	-9%	?	?	56µM*
Cc1ccc(NC(=O)Cn2c(O)c(N=NC(=O)c3ccncc3)c3ccccc32)cc1	-10%	-9%	-2%	4.5µM*	3%
C=CCc1cccc(CNc2cnc3ccccc3c2)c1O	?	-8%	7.1µM*	.	-6%
Cc1ccc(F)cc1-c1ccc(C(=O)N=C(N)N)o1	-43%	.	-2%	.	-4%
O=C(NC(=S)Nc1nc2ccc(F)cc2s1)c1ccco1	0.79µM*	-4%	1.8µM*	-6%	56µM*
CCOCc1nnc(NC(=O)COC)s1	22%	-27%	3%	?	50µM*
c1cc2c3c(c1)c1c(n3CCNC2)CCCC1	-8%	.	4%	5%	?
COc1ccccc1CCNC(=O)CNC(=O)c1ccc2ccccc2c1	-21%	-8%	2%	.	6%
C=C/C1=C/Cc2ccccc2[C@H](C[N+](=O)[O-])C(C(C)=O)(C(=O)OC)C1 (stereo not given in full)	-2%	.	2%	23%	0%
CCN(CC)S(=O)(=O)c1ccc(C(=O)NCc2n[nH]c(=S)n2-c2ccc(Cl)c(Cl)c2)cc1	1%	-9%	-21%	1.4µM*	?
CCOC(=O)C(C#N)=C(c1ccccc1)c1ccccc1	3%	.	7%	.	7%
COc1ccccc1NC(=S)NCCSc1ccc(C)cc1	13µM*	-9%	11µM*	?	7%
COC(OC)c1nc(SCC(=O)Nc2cccc(Cl)c2)ncc1C(=O)O	-2%	0%	-22%	28µM*	-2%
COc1ccc(CC(=O)N2CCC(c3ccccc3)C2)cc1 (stereo not given)	16%	-2%	8%	?	10%
CCC(C)(C)OC	-21%	.	?	?	.
O=C(O)CCSCc1ccccc1	.	.	.	2%[13.5 µM]	.
SMILES	RORg inh	PLK1 PBD inh	VP16 counter	ALDH1A1 block	Sfp inh
O=C(COC(=O)c1cnc(Cl)c(Cl)c1)NCc1ccc2c(c1)OCO2	-10%	-9%	-14%	2.2µM*	0%
Cc1cc2c(cc1C)-n1nnnc1C(N1CCN(c3ccccn3)CC1)C(c1ccc3c(c1)OCO3)=N2 (stereo not given)	.	-12%	.	.	.
COc1ccc([C@@]2(C(C)C)ON(c3ccccc3C(F)(F)F)C2=O)cc1	.	-11%	.	.	.
O=C(O)CCC(=O)N1N=C(c2c(-c3ccccc3)c3cc(Cl)ccc3[nH]c2=O)CC1c1cccs1 (stereo not given)	34%	-16%	-8%	?	-15%
CCN(CC)CCCCn1c(-c2ccccc2)nc2c(NC3CCCCC3)nc(C)nc21	?	.	-15%	?	13%
COc1ccc(-n2c(=S)[nH]c3cc(C(=O)N4CCN(c5ccccc5)CC4)ccc3c2=O)c(OC)c1	?	-5%	13µM*	.	2%
CCOCCOC(=O)c1[nH]c2c(c1C)C(=O)CC(c1ccc(N(C)C)cc1)C2 (stereo not given)	?	-9%	-21%	13µM*	10%
CCOC(=O)CSc1nc(C)cc(C)c1C#N	2%	?	14%	25µM*	56µM*
CCOC(=O)C1=C(c2ccccc2)OC(N)=C(C#N)C1c1cccnc1 (stereo not given)	-36%	-14%	8%	-7%	18%
Cc1ccc(C(=O)NC(=S)Nc2cccc(NC(=O)c3ccccc3)c2)cc1[N+](=O)[O-]	2.5µM*	-6%	3.5µM*	16µM*	-6%
NC(N)=NS(=O)(=O)c1ccc(NC(=S)NC(=O)c2ccccc2)cc1	3%	-8%	11%	.	50µM*
COc1ccccc1-c1cn[nH]c1-c1ccc(OCc2ccc([N+](=O)[O-])cc2)cc1O	?	9%	-21%	.	15%
Cn1c(=O)c2[nH]c(SCCN3CCOCC3)nc2n(C)c1=S	.	27µM*	.	-11%[13.5 µM]	.
CC(=O)Nc1cc(-c2cccc(CO)c2)cn2c(-c3ccc(F)cc3)cnc12	.	-6%	.	.	.
COc1ccc2nc(C)cc(N/N=C/c3cccc(OC)c3O)c2c1	?	0%	11µM*	.	?
Cc1cc(NC(=O)CCCN2C(=O)c3cccnc3C2=O)no1	4%	3µM*	-7%	-3%	-10%
O=C(NC(=S)Nc1ccc(N2CCOCC2)cc1)c1ccco1	?	-10%	-18%	?	?
Cc1ccc(NC(=O)CCc2ccc(C)o2)c(C)c1	0%	0%	6%	.	3%
CC1CC(C)(C)NC(=S)N1CCCC(=O)Nc1ccc(Cl)cc1 (stereo not given)	4µM*	-10%	?	0%	18%
CO[C@H]1COC(=O)[C@H](C)NC(=O)[C@@H](C)COC(=O)C/C=C\[C@@H]1C	-1%[10 µM]	.	-5%[10 µM]	9%[13.5 µM]	12%
COCCn1c(C)cc(C(=O)CSc2nc3ccccc3o2)c1C	-7%	-9%	?	10%	-25%
O=C(COc1ccccc1Cl)NC(=S)N1CCc2ccccc21	0.71µM*	-2%	1.1µM*	-6%	11%
O=C(CNCc1ccco1)Nc1ccc(Oc2ccccc2)cc1	20%	-14%	0%	?	?
FC(F)(F)c1ccccc1-c1ccc2ncnc(NCc3cccs3)c2c1	?	.	?	?	11%
CCOC(=O)CSc1nc(-c2ccccc2)ns1	?	3.4µM*	0%	?	16µM*
O=C(CCc1ccc(O)c(O)c1)NNC(=S)NCCc1ccccc1	-23%	-11%	-5%	-5%	1%
C=CCNC(=O)c1ccc(-c2ccc([N+](=O)[O-])cc2)o1	35%	?	27%	?	25µM*
Cn1cccc1/C=C1/SC(=S)N(CC(=O)O)C1=O	-1%	39%	14%	28µM*	-8%
CC1(C)CCC[C@@](C)([C@H]2CC[C@]3(C)[C@@H]2[C@H](O)C[C@@H]2[C@@]4(C)CC[C@H](O)C(C)(C)[C@@H]4CC[C@]23C)O1	20%	.	5%	.	9%
